Assay [1] is described as follows: Cell Viability - BJ (AID 421; calls by dose curve;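 also: potency is read from the fitted curve at half-maximal effect; cells exposed to compound for 40 hours at 37 °C before readout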). As to conditions: BJ fibroblast viability, qHTS. The method in brief: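 Normal human BJ foreskin fibroblasts, 1500/well in complete medium, treated 40 hr at 37 °C. Cellular ATP by CellTiter-Glo luminescence; normalized to DMSO and 100 uM tamoxifen, AC50 from Hill fit.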
Background: Quantitative high-throughput screening tests each substance at several concentrations.

Assay [2] is described as follows: Cell Viability - Jurkat (AID 426;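 active = dose-dependent loss of cell ATP signal giving a full or clear fitted curve, ranked by lower potency value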; also: potency is read from the fitted curve at half-maximal effect). As to conditions: qHTS. The method, boiled down: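 qHTS, 1536-well; Jurkat E6-1, 5000 cells/well, complete medium; cpd 40 hr, 37 °C; CellTiter-Glo 20 min RT; luminescence. AC50 by Hill fit.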
Assay [3] is described as follows: Cell Viability - Hek293 (AID 427;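 active = compounds whose dose-response curve shows a full or clear partial loss of cell viability, called from curve shape rather than a numeric limit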;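 also: potency is read from the fitted curve at half-maximal effect; cells exposed to compound for 40 hours at 37 °C before reading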). As to conditions: qHTS. The method, boiled down: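 HEK293 cells in complete medium were exposed to compound for 40 hr at 37 °C, then cellular ATP was read by CellTiter-Glo luminescence. Data were normalized to DMSO (basal) and 100 uM tamoxifen (100% inhibition), and AC50 came from Hill fits.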
The nature of assay [4]: Cell Viability - HepG2 (AID 433; calls by dose curve;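 also: potency is read from the fitted curve at half-maximal effect; potency for ATP loss meaning cytotoxicity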). To be noted: qHTS. The method, boiled down: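 ATP luminescence (CellTiter-Glo) after 40 h compound exposure, 37 °C, HepG2, 1500 cells/well, complete medium. Normalized: DMSO = basal, 100 uM tamoxifen = 100% inhibition. AC50 via standard Hill equation.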
Assay [5] in a line: Cell Viability - MRC5 (AID 434; calls by dose curve;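 also: potency is read from the fitted curve at half-maximal effect; potency reflects cytotoxicity seen as loss of intracellular ATP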). To be noted: MRC5 lung fibroblast viability, qHTS. The method, boiled down:
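MRC5 normal human lung fibroblasts (1500/well) were treated with compounds for 40 hr at 37 °C in complete medium, and viable cells were measured as intracellular ATP by CellTiter-Glo luminescence. AC50 came from Hill fits, normalized to DMSO and 100 uM tamoxifen.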

Assay [6] addresses Mitogen-activated protein kinase 10 (Mus musculus) (UniProt Q61831). Briefly: JNK3 AlphaScreen Assay (AID 530).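 Also: kinase came from lysate of stimulated human HepG2 cells; signal reports phosphorylation of biotinylated GST-cJun 1-79 at Ser73 with 10 µM ATP; % is scaled to controls: 0 for no effect and ±100 for the full control effect.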 The method, boiled down: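 Inhibitors reduce antibody binding to phosphorylated biotin-cJun, lowering AlphaScreen luminescence. Lysates from HepG2 cells pre-activated by IL-1beta plus TNF-alpha supplied JNK3; compounds were titrated.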
Assay [7] is described as follows: Cell Viability - N2a (AID 540; active = well fitted curve in the direction sought with a large enough effect; an effect the other way counts as inactive or inconclusive;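 also: plate controls were DMSO alone for no effect and tamoxifen control for full effect; nearly all actives have a fitted effect of over 45% in size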). The method, boiled down:
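Luminescent ATP signal (CellTiter-Glo, 20 min at room temperature) served as the viability read-out after N2a cells were treated with compounds for 40 hours at 37 °C. Concentration-response data were fitted to the Hill equation for AC50.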

Assay [8] can be described thus: Cell Viability - NIH 3T3 (AID 541; active = well fitted curve in the direction sought with a large enough effect; an effect the other way counts as inactive or inconclusive;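 also: plate controls were DMSO alone for no effect and tamoxifen positive control for full effect; nearly all actives have a fitted effect of over 25% in size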). As to conditions: NIH 3T3 cell viability, qHTS; activity change, negative = cytotoxicity: at 92.2 µM (top of the series). The method, boiled down:
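Luminescent ATP signal (CellTiter-Glo) served as the viability read-out after NIH 3T3 cells were exposed to compounds over a concentration range for 40 hr at 37 °C. Hill-equation modelling of concentration-response data gave AC50.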

The nature of assay [9]: Cell Viability - H-4-II-E (AID 543; active = well fitted curve in the direction sought with a large enough effect; an effect the other way counts as inactive or inconclusive; also: % is scaled to controls: 0 for no effect and ±100 for the full control effect; nearly all actives have a fitted effect of over 35% in size). The method, boiled down: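 Luminescent ATP signal (CellTiter-Glo) served as the viability read-out, with cytotoxicity seen as a concentration-dependent ATP drop. Cells were treated for 40 hours in complete medium. AC50 values derive from Hill-equation modelling.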
Assay [10] can be described thus: Cell Viability - SH-SY5Y (AID 544; active = well fitted curve in the direction sought with a large enough effect; an effect the other way counts as inactive or inconclusive;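 also: 0% = DMSO alone and -100% = 100 µM tamoxifen; nearly all actives have a fitted effect of over 55% in size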). To be noted: SH-SY5Y neuroblastoma cell viability; viability change, negative = cytotoxic: at 92.2 µM (top of the series). The method, boiled down:
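Luminescent ATP read-out (CellTiter-Glo) measures loss of viable SH-SY5Y neuroblastoma cells after 40 hr compound exposure at 37 °C. AC50 values derive from standard Hill modelling of qHTS concentration-response data.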

Assay [11] can be described thus: Cell Viability - Renal Proximal Tubule (AID 545; active = well fitted curve in the direction sought with a large enough effect; an effect the other way counts as inactive or inconclusive;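 also: 0% = DMSO only and -100% = 100 µM tamoxifen; nearly all actives have a fitted effect of over 40% in size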). The method, boiled down:
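Rat kidney proximal tubule cells, freshly isolated; 1000 cells/well, 5 hr settle, compound 40 hr 37 °C. CellTiter-Glo 20 min RT, luminescence read. AC50 by standard Hill fit.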

Assay [12] can be described thus: Cellular Toxicity (caspase-3) HepG2 (AID 654; active = well fitted curve in the direction sought with a large enough effect; an effect the other way counts as inactive or inconclusive;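 also: cells exposed to compound for 16 hours before reading; 0% = DMSO alone and 100% = caspase signal from 100 µM tamoxifen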). The method in brief:
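Cells plated 5 hr at 37 °C, compound added, incubated 16 hr at 37 °C. Caspase-Glo 3/7 reagent followed, 20 min at room temperature, then luminescence read. Activation scored as signal increase; AC50 from Hill fit.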

Assay [13] can be described thus: AP1 Signaling Pathway (AID 357). Also: % is scaled to controls: 0 for no effect and ±100 for the full control effect. The method, boiled down: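 AP-1-bla ME-180 cells with beta-lactamase reporter under AP-1 response element, stimulated with EC50 EGF; compounds titrated, 5 hours at 37 degrees Celsius. CCF4 read at 460/530 nm ratio; positive and negative modulators judged by AC50.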
Assay [14] is described as follows: NFAT Signaling Pathway (AID 444).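 Also: carbachol stimulus at about its EC50 of 1 µM final; % is scaled to controls: 0 for no effect and ±100 for the full control effect.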 To be noted: Jurkat NFAT-bla M1, carbachol, beta-lactamase ratio, 5 h; at 17.2 µM (top of the series) unless noted. The method, boiled down: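 Jurkat cells carrying an NFAT-driven β-lactamase reporter and co-transfected muscarinic M1 receptor were treated with compound plus carbachol (1 uM final, an EC50 level) for 5 h at 37 °C. CCF4 loading followed for 1 h at RT; 460/530 nm ratio gave %activity.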

Assay [15] in a line: Stat Signaling Pathway (AID 446).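 Also: ME-180 cervical cancer cells given 40 pM IL-6 alongside compound; SIE-controlled beta-lactamase reporter measured as 460/530 nm FRET emission ratio; % is scaled to controls: 0 for no effect and ±100 for the full control effect.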 The method in brief:
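ME-180 cells carrying a SIE-driven beta-lactamase reporter are stimulated with 40 pM IL-6 for 5 h at 37C in the presence of compound. The 460/530 nm FRET substrate ratio is read after 2.5 h at RT. Data are normalised to 300 pM IL-6 and to 125 nM JAK inhibitor controls.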

Assay [16] concerns the target Glucocorticoid receptor (Homo sapiens) (UniProt P04150). Briefly: GR-GFP Redistribution (AID 450;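 active = compounds whose dose series gives a full or clear partial fitted curve of increased nuclear translocation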; also: potency is read from the fitted curve at half-maximal effect). To be noted: U2OS GR-GFP nuclear translocation, laser cytometry, 2 h.
Assay [17] shares this target. Briefly: GR-EFC Redistribution (AID 451; calls by dose curve; also: potency is read from the fitted curve at half-maximal effect). As to conditions: CHO-K1 GR-EFC translocation, beta-gal luminescence, 2 h. The method, boiled down: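 CHO-K1 cells stably expressing nuclear-localized β-gal enzyme acceptor and GR fused C-terminally to the enzyme donor fragment; ligand-driven nuclear translocation restores β-gal by complementation. Compounds titrated up to 46 uM final, 2 h at 37 °C; luminescence read.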

Assay [18] concerns the target 3',5'-cyclic-AMP phosphodiesterase 4B (Homo sapiens) (UniProt Q07343). Briefly: qHTS Assay for Inhibitors of PDE-IV (AID 607; active = well fitted activation curve with a large enough effect in the main read-out, with a control signal flat, not every such curve was filed as active; also: % of control where 0% means no effect). The method in brief:
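HEK293 ACTOne cells with CNG channel (1000/well), endogenous PDE4; membrane potential dye, compounds up to 22.9 uM final. Fluorescence Ex 535/Em 590; RO 20-1724 (100 uM final) as reference.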

For assay [19], the target named is Cytochrome P450 1A2 (Homo sapiens) (UniProt P05177). Briefly: p450-cyp1a2 (AID 410; calls by dose curve; also: potency is read from the fitted curve at half-maximal effect;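 as to activity change, negative = inhibition: -100% = full effect of reference inhibitor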). The method in brief: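 Luminescent readout of luciferin formed from Luciferin-ME by human CYP1A2; data normalized against complete inhibition by 57 uM furafylline. Enzyme 20nM, substrate 100uM at Km, 100mM KPO4 buffer, 60 min reaction at room temperature.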

Each structure is given as a SMILES string. “And” between values parts separate entries of the source, which are not always exact repeats. Equal entries are not always repeated. Unmarked numbers belong to inactive results. Records with an inconclusive call do not appear. The source made the active and inactive calls. Unless noted, calls follow the shape of the dose curve; as a rule, active = well fitted curve in either direction with a large enough effect (not every such curve was filed as active); inconclusive = small, poorly fitted or top-dose-only effect, or another doubt; inactive = flat fitted curve, though single readings scatter.

Glucocorticoid receptor (Homo sapiens), sequence (P04150 whole entry, looked up, the tested form may be a part): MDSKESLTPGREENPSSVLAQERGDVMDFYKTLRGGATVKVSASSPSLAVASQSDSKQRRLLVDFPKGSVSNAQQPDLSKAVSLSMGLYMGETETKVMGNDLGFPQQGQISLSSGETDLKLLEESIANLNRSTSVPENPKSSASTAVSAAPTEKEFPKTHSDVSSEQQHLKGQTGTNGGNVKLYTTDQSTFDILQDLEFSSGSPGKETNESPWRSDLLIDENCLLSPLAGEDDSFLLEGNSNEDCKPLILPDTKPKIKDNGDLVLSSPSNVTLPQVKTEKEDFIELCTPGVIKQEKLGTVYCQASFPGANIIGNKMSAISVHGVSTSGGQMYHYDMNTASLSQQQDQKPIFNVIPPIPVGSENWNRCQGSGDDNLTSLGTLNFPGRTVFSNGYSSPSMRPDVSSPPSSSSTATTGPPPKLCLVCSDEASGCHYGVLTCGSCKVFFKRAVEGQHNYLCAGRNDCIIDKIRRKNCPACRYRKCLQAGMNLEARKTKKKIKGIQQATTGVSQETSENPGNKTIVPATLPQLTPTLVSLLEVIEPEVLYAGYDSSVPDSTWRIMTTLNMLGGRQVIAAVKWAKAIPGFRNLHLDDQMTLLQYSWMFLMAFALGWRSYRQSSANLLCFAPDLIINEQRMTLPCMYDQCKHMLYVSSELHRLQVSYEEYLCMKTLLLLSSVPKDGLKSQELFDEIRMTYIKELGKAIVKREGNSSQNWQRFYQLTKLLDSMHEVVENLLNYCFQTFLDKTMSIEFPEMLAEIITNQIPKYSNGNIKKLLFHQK
3',5'-cyclic-AMP phosphodiesterase 4B (Homo sapiens), sequence (Q07343 whole entry, looked up): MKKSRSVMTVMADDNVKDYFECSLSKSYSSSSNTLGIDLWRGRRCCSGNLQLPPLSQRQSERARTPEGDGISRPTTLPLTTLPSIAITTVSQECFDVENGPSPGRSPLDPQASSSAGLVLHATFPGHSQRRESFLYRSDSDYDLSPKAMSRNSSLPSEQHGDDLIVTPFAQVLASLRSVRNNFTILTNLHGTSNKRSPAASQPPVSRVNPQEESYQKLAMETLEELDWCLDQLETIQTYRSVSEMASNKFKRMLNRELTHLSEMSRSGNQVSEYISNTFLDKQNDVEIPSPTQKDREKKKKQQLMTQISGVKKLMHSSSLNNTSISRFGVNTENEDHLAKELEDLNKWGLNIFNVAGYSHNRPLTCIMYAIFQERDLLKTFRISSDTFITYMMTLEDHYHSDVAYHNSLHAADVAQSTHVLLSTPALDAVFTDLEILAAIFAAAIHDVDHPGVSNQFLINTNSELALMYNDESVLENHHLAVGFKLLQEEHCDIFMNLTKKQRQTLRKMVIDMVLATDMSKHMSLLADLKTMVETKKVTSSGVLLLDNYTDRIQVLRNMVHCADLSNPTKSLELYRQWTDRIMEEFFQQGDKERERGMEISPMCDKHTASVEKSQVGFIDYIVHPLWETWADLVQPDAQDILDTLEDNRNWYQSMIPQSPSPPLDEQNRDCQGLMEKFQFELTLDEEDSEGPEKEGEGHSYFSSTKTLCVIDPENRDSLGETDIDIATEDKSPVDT
Cytochrome P450 1A2 (Homo sapiens), sequence (P05177 whole entry, looked up): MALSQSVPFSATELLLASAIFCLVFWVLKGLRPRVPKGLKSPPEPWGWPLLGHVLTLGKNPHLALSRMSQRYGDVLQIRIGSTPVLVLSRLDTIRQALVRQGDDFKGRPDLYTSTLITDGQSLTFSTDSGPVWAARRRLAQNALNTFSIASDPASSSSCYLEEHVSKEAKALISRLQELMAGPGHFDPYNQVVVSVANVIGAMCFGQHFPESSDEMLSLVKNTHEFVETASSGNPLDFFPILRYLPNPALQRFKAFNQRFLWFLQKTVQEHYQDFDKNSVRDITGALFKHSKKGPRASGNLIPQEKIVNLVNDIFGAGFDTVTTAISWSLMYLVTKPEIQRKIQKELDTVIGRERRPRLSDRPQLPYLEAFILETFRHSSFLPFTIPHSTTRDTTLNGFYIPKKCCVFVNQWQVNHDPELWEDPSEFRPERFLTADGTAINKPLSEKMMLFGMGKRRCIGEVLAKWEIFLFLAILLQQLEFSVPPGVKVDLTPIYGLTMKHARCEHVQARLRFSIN

As to `C/C=C/c1ccc(O)c(OC)c1`, the Potency in assay [1], in assay [2], in assay [3], in [4] and in assay [5] was greater than 92 µM each time. In addition, the Potency entry in [6], in [7] and in assay [9] was “inactive” throughout. In [8], the activity change, negative = cytotoxicity is -17%. Further, the viability change, negative = cytotoxic in [10] was 1.26%. For the same compound, the result in assay [11] and in assay [12] was inactive.
As for `C=C[C@H]1CN2CC[C@H]1C[C@@H]2[C@@H](O)c1ccnc2ccc(OC)cc12`, the Potency in assay [1], in assay [3], in assay [4] and in [5] was greater than 92 µM each time. Moreover, the Potency result in assay [6], in assay [7] and in assay [9] was “inactive” throughout. Further, in [10], the viability change, negative = cytotoxic was -25.7%. Further, the result in assay [11] and in [12] was inactive.
In the case of `COc1ccc(C(=O)c2ccccc2O)c(O)c1`, the compound was called inactive in assay [13], in assay [15] and in [18]. Moreover, the activity change, negative = inhibition in [14] is -15.7%. Also, the Potency in assay [16] and in assay [17] was greater than 20.6 µM throughout. Besides, in assay [6], the Potency entry was “inactive”.
Turning to `CCOC(=O)Nc1ccc2c(c1)N(C(=O)CCN1CCOCC1)c1ccccc1S2`, the Potency result in assay [19] and in assay [6] was “inactive” each time. Further, the call in assay [15] was inactive. Also, the Potency in [17] is greater than 20.6 µM.
`CCCCc1cc2ccccc2c(OCCN(C)C)n1`: the values for the Potency in assay [19], in assay [16] and in [17] were 0.0794 µM (active), greater than 20.6 µM and greater than 20.6 µM, respectively. Also, the compound was classed as inactive in assay [15]. Further, the Potency result in assay [6] is “inactive”.
Turning to `CN(C)CCOC(=O)C(c1ccccc1)C1(O)CCCC1` (centres undefined), the compound was classed as inactive in [13] and in assay [15]. For the same compound, the activity change, negative = inhibition in assay [14] was -76.1% (active). The Potency in assay [16] is greater than 20.6 µM.
Take `O=C(c1ccc(F)cc1)C1CCN(CCn2c(=S)[nH]c3ccccc3c2=O)CC1`: the Potency in [19] was 15.8 µM (active); in assay [16] it was greater than 46 µM; in assay [17], greater than 46 µM. Further, the Potency entry in [6] is “inactive”.
Turning to `CNCCc1ccccn1`, the Potency result in assay [19] and in [6] was “inactive” throughout. Moreover, in assay [14], the activity change, negative = inhibition was -6.53%. Besides, the call in [15] and in [18] was inactive. In addition, the Potency in assay [16] and in assay [17] was greater than 20.6 µM in each case.
In the case of `CC(=O)OCC(=O)[C@H]1CC[C@H]2[C@@H]3CCC4=CC(=O)CC[C@]4(C)[C@H]3CC[C@]12C`, the result in assay [13] and in assay [15] was inactive.
With `CCCCN1C[C@H](O)[C@@H](O)[C@H](O)[C@H]1CO`, the call in assay [13] and in assay [15] was inactive. Further, the activity change, negative = inhibition in assay [14] is 14.7%. Moreover, the Potency in assay [16] was greater than 20.6 µM.
For the compound `CCCCC(CC)COC(=O)c1ccc(N(C)C)cc1` (centres undefined), the Potency in [1], in assay [2], in assay [3], in assay [4] and in assay [5] was greater than 92 µM in each case. For the same compound, the Potency entry in assay [7] and in assay [9] was “inactive” throughout. Also, the activity change, negative = cytotoxicity in assay [8] was -7.45%. For the same compound, the viability change, negative = cytotoxic in assay [10] was 0.409%. In addition, the outcome in [11] and in [12] was inactive.
As for `CC(=O)O[C@]1(C(C)=O)CC[C@H]2[C@@H]3C=C(C)C4=CC(=O)CC[C@]4(C)[C@H]3CC[C@@]21C`, the compound was classed as inactive in [13] and in assay [15]. The activity change, negative = inhibition in assay [14] is -25.3%. For the same compound, the Potency in [16] is 0.00185 µM (active).
Turning to `NC(=O)c1ccccc1O`, the Potency in assay [1], in assay [2], in assay [3], in assay [4] and in assay [5] was greater than 92 µM each time. Besides, the Potency result in [6], in [7] and in assay [9] was “inactive” in each case. In addition, in assay [8], the activity change, negative = cytotoxicity was 6.43%. In addition, in assay [10], the viability change, negative = cytotoxic is 4.84%. In addition, the compound was classed as inactive in assay [11] and in [12].
Turning to `COc1ccccc1N1CCN(CCCCNC(=O)c2ccc(-c3ccc(C(C)=O)cc3)cc2)CC1`, the figures for the Potency in [19], in assay [16] and in [17] were 25.1 µM (active), greater than 46 µM and greater than 46 µM, respectively.
For the compound `CCCCCCCCNC(C)C(O)c1ccc(SC(C)C)cc1` (centres undefined), the outcome in [13] and in [15] was inactive. In addition, in assay [16], the Potency is greater than 20.6 µM.
Turning to `O=C1C(=O)c2ccccc2C(O)=C1C1CCC(c2ccc(Cl)cc2)CC1` (centres undefined), the compound was called inactive in assay [13] and in assay [18]. In [14], the activity change, negative = inhibition is -25%. In addition, the Potency entry in assay [6] is “inactive”.
Turning to `CNCCCCOc1ccccc1Cc1ccccc1`, the Potency in assay [16] and in [17] was greater than 46 µM throughout. The Potency entry in assay [6] is “inactive”.
On to `CCOc1ccccc1C(N)=O`, for which the Potency in assay [1], in assay [2], in assay [3], in assay [4] and in assay [5] was greater than 92 µM each time. Moreover, the Potency result in assay [6], in assay [7] and in assay [9] was “inactive” in each case. Further, in assay [8], the activity change, negative = cytotoxicity is 2.98%. In [10], the viability change, negative = cytotoxic was -2.76%. The call in assay [11] and in [12] was inactive.
In the case of `NCCNc1cccc2ccccc12`, the Potency in assay [1], in [4] and in [5] was greater than 92 µM in each case. Also, the Potency entry in assay [6] and in assay [7] was “inactive” each time. Further, in assay [8], the activity change, negative = cytotoxicity was -24.9%. In addition, the outcome in [11] and in assay [12] was inactive.
As for `O=C(O)CCC(=O)Nc1ccc(S(=O)(=O)Nc2nccs2)cc1`, the outcome in [13], in [15] and in assay [18] was inactive. Moreover, in assay [14], the activity change, negative = inhibition was 4.24% and -25.1%. Further, the Potency in assay [16] and in assay [17] was greater than 20.6 µM in each case. Besides, the Potency result in assay [6] was “inactive”.
Take `O=c1[nH]c(=O)n([C@H]2C[C@H](O)[C@@H](CO)O2)cc1F`: the outcome in [13] and in [15] was inactive. The Potency in [16] is greater than 20.6 µM.

The record behind these values is PubChem BioAssay (NCATS).
